Pf Dd2 growth: blocks in vitro growth of P. falciparum Dd2; P. falciparum Dd2 growth, SYBR Green, 72 h; Potency, µM (series often up to 28.9 µM), for inactives: top-dose activity, negative = inhibition, most hits filed as inhibitors; 120,000 tested, 4.3% active; active = well fitted inhibition curve with a large enough effect;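 also: plate controls were DMSO vehicle for no effect and reference drug for full effect; nearly all actives have a fitted effect of over 65% in size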
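Readout: SYBR Green fluorescence, 485 nm excitation, 535 nm emission, after ~16 h lysis at 37C. Before that, Dd2-infected red cells (2.5% hematocrit) grew 72 h with compound, 29 uM top final concentration.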
The depositor's hits bear a star; i = inactive; ! = not confirmed by another sample; [ ] = remark or other dose. This excerpt belongs to a sample that is enriched for hits. Potency is read from the fitted curve at half-maximal effect.

SMILES	Pf Dd2 growth
COc1ccccc1N1CCN(c2ccc(-c3nc(-c4ccccc4C)no3)cc2[N+](=O)[O-])CC1	17%
COc1ccc(CN2C[C@@H]3C(=O)N(CCCN4CCCC4=O)C(=O)[C@@H]3C2)cc1OC	i
CCn1ccc(C(=O)N2CCC(Cc3nncn3CC3CC3)CC2)n1	i
Cc1ccc(C(=O)N2C[C@@H](Oc3ccccc3)C[C@@H]2C(=O)N2CCOCC2)cn1	-6%
COc1cc(OC)cc(C(=O)Nc2ccc3nc4c(c(Nc5ccc(OC)c(OC)c5)c3c2)CCCC4)c1	0%
Cc1ccc(NS(=O)(=O)c2ccccc2)c(=O)n1CC(=O)NCc1cccc(Cl)c1	i
CCC(=O)N1CCCCCCn2c(nnc2-c2ccc(F)cc2)CC1	-8%
O=C(c1ccccc1)N1CC[C@H]2COC(=O)N2c2cc(F)ccc2C1	18%[44.1 µM]
COc1ccccc1-c1nc(C(=O)NCc2ccc3c(c2)OCO3)n2ccncc12	13µM*
O=C(NC1CCCC1)c1ccc2nnc(-c3cncc(Cl)c3)n2c1	1%
CC1(C)C(=O)N(CC(=O)Nc2ccc(Cl)cc2)c2ccccc21	13%
COCCCNC(=O)c1cc2c(=O)[nH]c(C)cn2n1	21%
Cc1ccc2c(c1)N1C(=O)OC[C@@H]1CCN(C(=O)COCc1ccccc1)C2	0%[44.1 µM]
Cc1nonc1CC(=O)N1C[C@H](O)[C@@H](N2CCC(O)CC2)C1	-6%
CN(C)S(=O)(=O)N1CCCN(S(=O)(=O)c2ccccc2)CCC(=O)NCC1	-2%
COc1cc(CNCc2ccccc2C)ccc1OCC(O)CN1CCC(O)CC1 (configuration not stated)	-6%
CCOCC1(C)COc2ccc(C(=O)N(C)c3ccccc3)cc2N1 (configuration not stated)	i
O=C1NC2(CCN(C(=O)c3ccccc3F)C2)N=C1c1cccnc1 (configuration not stated)	11%
Cc1n[nH]c(C)c1C(N)C(=O)N1CCC(c2nnc3n2CCCCC3)CC1 (configuration not stated)	1%
Fc1ccc(Nc2cc3c(cn2)CN(Cc2ccncc2)CCN3)cc1Cl	7.1µM*
O=c1[nH]c(N2CCOCC2)nc2c1CCN(Cc1ccc(Cl)cc1F)CC2	0.32µM*
Cn1nccc1C(=O)N[C@@H]1CN(c2ncccn2)C[C@H]1CO	2.5µM*
C[S+](=O)([O-])N1CC2ON=C(C(=O)NCCc3ccc(Cl)cc3)C2C1 (configuration not stated)	6%
O=C(c1ccc2c(c1)N(Cc1ccc(Cl)cc1)C(=O)c1ccccc1S2(=O)=O)N1CCN(Cc2ccccc2)CC1	i
O=C(c1ccc2[nH]ccc2c1)N1CC[C@@H]2COCCN(Cc3cccnc3)[C@@H]2C1	4%
SMILES	Pf Dd2 growth
CCNC(=O)N1C[C@H]2OC(=O)N(Cc3ccc(OC)c(OC)c3)[C@H]2C1	3%
COc1ccc(/C=C/CN2CCC3(CC2)C(=O)N(Cc2cccnc2)C(=O)N3C)cc1	-27%
CC(C)n1cnnc1CN(C)Cc1cn(-c2ccccc2)nn1	-14%
O=C(NCc1ccncc1)c1cc(C2CC2)nc2c1c(C1CCCN1)nn2-c1ccccc1 (configuration not stated)	8.9µM*
O=C1[C@@H]2C[C@@H](CN2Cc2ccc(Cl)cc2)Oc2ccccc2N1CC1CC1	13µM*
CCOC(=O)c1cc(OC(=O)c2ccc(OC)cc2)n(-c2ccccc2)n1	-10%
CCOc1ccc(C2=CC(c3cc(Br)ccc3F)n3ncnc3N2)cc1Cl (configuration not stated)	11µM*
COc1ccccc1-c1ccc(CN2CCCC(c3nc4ccc(F)cc4c(=O)[nH]3)C2)cc1 (configuration not stated)	8.9µM*!
CCN(C(=O)CSc1nc2ncccc2[nH]1)c1ccc(C(C)C)cc1	-24%
Cc1ccc(C)c(S(=O)(=O)N(C)CC2CCOC2)c1 (configuration not stated)	i[5.79 µM]
Cn1c(CN2C(=O)C3(CCOCC3)CC2c2nnnn2C(C)(C)C)nc2ccccc21 (configuration not stated)	-2%
CC(=O)c1ccc(N2CCN(c3ncnc4c3cnn4C)CC2)cc1	i
CCOC(=O)CCNC(=O)N1CCCCCCNC(=O)[C@@H]2C[C@@H](c3nc(-c4cccnc4)no3)C[C@@H]21	i
Cc1nc(CC2CCN(c3nccc(-c4cccnc4)n3)CC2)no1	-12%
CC(C)(C)C1CCc2c(sc(NC(=O)c3ccncc3)c2C(=O)Nc2ccccc2Cl)C1 (configuration not stated)	15%
CNC(=O)c1ccc2c(c1)OCCN(c1ccccc1)C2	i
CCOc1ccccc1NC(=O)N1c2ccccc2CC1c1nc(C2CC2)no1 (configuration not stated)	93%[5.79 µM]
C=CCNC(=O)N[C@H]1CO[C@H]2[C@@H]1OC[C@@H]2Nc1nccc(-c2ccccc2OC)n1	-11%[44.1 µM]
Cc1oc(-c2ccc(C(=O)Nc3cccc(C(F)(F)F)c3)cc2)nc1CSc1ccccc1	11µM*
CCc1ccc(NC(=O)CN2C(=O)C3(SCC(=O)N3c3ccccc3)c3ccccc32)cc1 (configuration not stated)	11µM*
Cc1nn(-c2ccc(C(C)C)cc2)c(C)c1[C@@H]1C=C[C@@H](NC(=O)NCc2ccccc2)C1	-30%[44.1 µM]
NC(=O)NCC(=O)N1CCc2c(cccc2S(=O)(=O)N2CCOCC2)C1	19%
Cn1nc(C(=O)N2CC[C@H](CO)[C@H](NC(=O)C3CC3)C2)c2ccccc21	23%
CCCCn1cc(S(=O)(=O)c2ccc(OC)cc2)c(=O)c2cc(F)c(F)cc21	1%
COc1ccccc1CN1CCCC(CN(CCN(C)C)C(=O)c2cc(C(C)C)no2)C1 (configuration not stated)	i
SMILES	Pf Dd2 growth
Cc1ccc(C)c(NC(=O)Cn2c(N3CCN(c4ccccc4)CC3)nc(C)cc2=O)c1	-42%
CCOC(=O)c1c(C)oc2nc(C)nc(NCc3ccccc3OC)c12	8.9µM*
CN1CCN(c2cc(=O)c3ccnc(-c4cccc(CO)c4)c3o2)CC1	i
C[C@@H](NCC1CCCC1)c1onc(-c2ccc(Cl)cc2)c1C(=O)O	-4%[44.1 µM]
COc1ccc(CN2CC(OCc3cccnc3)CN(C(=O)c3ccccn3)CC2=O)cc1 (configuration not stated)	9%
CCc1ccc(C(=O)c2cnc3ccc(F)cc3c2S(=O)(=O)c2ccccc2)cc1	11µM*
CN1CCC([C@@H]2CN(C(=O)CCCc3c[nH]c4ccccc34)C[C@H]2C(N)=O)CC1	15%
COc1cc(F)ccc1-c1cc(C(=O)NCc2c(C)cc(C)[nH]c2=O)c2c(c1)N(C(C)C)CCO2	-27%
O[C@H]1[C@H](NCc2ccc(-c3ccccc3)cc2)[C@H]2CO[C@H](O2)[C@@H]1Sc1ccccc1	-29%[44.1 µM]
CCN(C(=O)Cn1nc(Cc2ccncc2)c2ccccc2c1=O)c1cccc(Cl)c1	11µM*
Cc1cccc(C2N3CC4(C(C)C)CN2CC(C(C)C)(C3)C4=O)c1 (configuration not stated)	-19%
CN1C(=O)CC(C(=O)O)C12CCN(C/C=C/c1ccccc1)CC2 (configuration not stated)	-5%
CC(C)Oc1ccc(C(=O)N2[C@@H]3CC[C@H]2CC(NC(=O)c2ccc(F)cc2)C3)cc1 (some centres not stated)	-16%
COCCOC1CCOC2(CCN(C(=O)c3ccccc3OC)CC2)C1 (configuration not stated)	-26%

Compound activity as filed in PubChem BioAssay.
